# ± gives the standard deviation.
# T1: HaloTag-ATRX ADD domain (163-292)
# T1 chain: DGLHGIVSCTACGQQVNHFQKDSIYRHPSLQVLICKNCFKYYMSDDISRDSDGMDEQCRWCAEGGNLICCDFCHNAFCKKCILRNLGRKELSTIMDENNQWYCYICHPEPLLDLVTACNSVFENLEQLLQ
# Legend:
# Assay in all cases: peptide microarray binding signal (635 nm), min-max normalized on array (fraction of array maximum); higher = stronger binding
# [1] = target: T1, HaloTag-ATRX ADD domain (163-292)
# Method in brief: (§1)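 Triplicate spots of histone 13-mer peptide–cellulose conjugates with a Cy3 tracer were printed on nitrocellulose and probed for 1 h at 4°C with biotin-labelled HaloTag reader fusions (10 nM to 1 μM) plus streptavidin-Alexa Fluor 647 or rabbit histone antibodies (1:10,000 to 1:2,000) plus anti-rabbit Alexa 647. An Axon GenePix 4000B read the 635 nm channel. Binding signal is the spot-triplicate mean intensity after min-max scaling within each library.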
# [2] = target: HaloTag-ING2 PHD (mouse Ing2 200-280)
# Method in brief: as §1
# [3] = target: anti-H3K4me3 antibody ab8580
# Method in brief: as §1
# [4] = target: anti-H3K9me3 antibody ab8898
# Method in brief: as §1
# [5] = peptide region: H3 30-42, peptide modifications: H3K36me1 H3K37me3, binder concentration: 1:2,000 dilution
# [6] = peptide region: H3 30-42, peptide modifications: H3K36me1 H3K37me3, binder concentration: 1:10,000 dilution
# [7] = peptide region: H3 30-42, peptide modifications: H3K36me2 H3K37me3, binder concentration: 1:2,000 dilution
# [8] = peptide region: H3 30-42, peptide modifications: H3K36me2 H3K37me3, binder concentration: 1:10,000 dilution
# [9] = peptide region: H3 30-42, peptide modifications: H3K36me2 H3K37me2, binder concentration: 1:2,000 dilution
# [10] = peptide region: H3 30-42, peptide modifications: H3K36me2 H3K37me2, binder concentration: 1:10,000 dilution
# [11] = peptide region: H3 30-42, peptide modifications: H3K36me1, binder concentration: 1:2,000 dilution
# [12] = peptide region: H3 30-42, peptide modifications: H3K36me1, binder concentration: 1:10,000 dilution
# [13] = peptide region: H3 20-32, peptide modifications: H3T22ph H3K23me1, binder concentration: 1:2,000 dilution
# [14] = peptide region: H3 20-32, peptide modifications: H3T22ph H3K23me1, binder concentration: 1:10,000 dilution
# [15] = peptide region: H3 20-32, peptide modifications: H3T22ph H3K23me3, binder concentration: 1:2,000 dilution
# [16] = peptide region: H3 20-32, peptide modifications: H3T22ph H3K23me3, binder concentration: 1:10,000 dilution
# [17] = peptide region: H3 30-42, peptide modifications: H3K36ac H3K37me2, binder concentration: 1:2,000 dilution
# [18] = peptide region: H3 30-42, peptide modifications: H3K36ac H3K37me2, binder concentration: 1:10,000 dilution
# [19] = peptide region: H3 30-42, peptide modifications: H3K36me1 H3K37me1, binder concentration: 1:2,000 dilution
# [20] = peptide region: H3 30-42, peptide modifications: H3K36me1 H3K37me1, binder concentration: 1:10,000 dilution
# [21] = peptide region: H3 30-42, peptide modifications: H3K36ac, binder concentration: 1:2,000 dilution
# [22] = peptide region: H3 30-42, peptide modifications: H3K36ac, binder concentration: 1:10,000 dilution
# [23] = peptide region: H3 20-32, peptide modifications: H3T22ph, binder concentration: 1:2,000 dilution
# [24] = peptide region: H3 20-32, peptide modifications: H3T22ph, binder concentration: 1:10,000 dilution
binder,measurement,setting,value
PATGGVKKPHRYR [H3 30-42 P A T G G V Kme Kme3 P H R Y R],peptide microarray binding signal,"[1]; peptide region: H3 30-42, peptide modifications: H3K36me1 H3K37me3, binder concentration: 50 nM",0.00135 ± 1.7e-05
same,peptide microarray binding signal,"[1]; peptide region: H3 30-42, peptide modifications: H3K36me1 H3K37me3, binder concentration: 500 nM",0.00229 ± 8.8e-05
same,peptide microarray binding signal,"[2]; peptide region: H3 30-42, peptide modifications: H3K36me1 H3K37me3, binder concentration: 10 nM",0.00203 ± 8.9e-05
same,peptide microarray binding signal,"[2]; peptide region: H3 30-42, peptide modifications: H3K36me1 H3K37me3, binder concentration: 100 nM",0.00191 ± 0.00013
same,peptide microarray binding signal,[3]; [5],0.000359 ± 2.1e-05
same,peptide microarray binding signal,[3]; [6],0.000514 ± 1.1e-05
same,peptide microarray binding signal,[4]; [5],0.0008 ± 8.7e-05
same,peptide microarray binding signal,[4]; [6],0.000807 ± 1.5e-05
PATGGVKKPHRYR [H3 30-42 P A T G G V Kme2 Kme3 P H R Y R],peptide microarray binding signal,"[1]; peptide region: H3 30-42, peptide modifications: H3K36me2 H3K37me3, binder concentration: 50 nM",0.00266 ± 7.1e-05
same,peptide microarray binding signal,"[1]; peptide region: H3 30-42, peptide modifications: H3K36me2 H3K37me3, binder concentration: 500 nM",0.00343 ± 0.00019
same,peptide microarray binding signal,"[2]; peptide region: H3 30-42, peptide modifications: H3K36me2 H3K37me3, binder concentration: 10 nM",0.00298 ± 6.6e-05
same,peptide microarray binding signal,"[2]; peptide region: H3 30-42, peptide modifications: H3K36me2 H3K37me3, binder concentration: 100 nM",0.00454 ± 0.00042
same,peptide microarray binding signal,[3]; [7],0.0016 ± 0.00015
same,peptide microarray binding signal,[3]; [8],0.00126 ± 3.7e-05
same,peptide microarray binding signal,[4]; [7],0.00429 ± 0.0012
same,peptide microarray binding signal,[4]; [8],0.00133 ± 4e-05
PATGGVKKPHRYR [H3 30-42 P A T G G V Kme2 Kme2 P H R Y R],peptide microarray binding signal,"[1]; peptide region: H3 30-42, peptide modifications: H3K36me2 H3K37me2, binder concentration: 50 nM",0.00185 ± 1.5e-05
same,peptide microarray binding signal,"[1]; peptide region: H3 30-42, peptide modifications: H3K36me2 H3K37me2, binder concentration: 500 nM",0.00476 ± 0.00025
same,peptide microarray binding signal,"[2]; peptide region: H3 30-42, peptide modifications: H3K36me2 H3K37me2, binder concentration: 10 nM",0.00501 ± 0.00021
same,peptide microarray binding signal,"[2]; peptide region: H3 30-42, peptide modifications: H3K36me2 H3K37me2, binder concentration: 100 nM",0.00227 ± 0.00036
same,peptide microarray binding signal,[3]; [9],0.000396 ± 7e-06
same,peptide microarray binding signal,[3]; [10],0.000799 ± 5.8e-05
same,peptide microarray binding signal,[4]; [9],0.00267 ± 8.5e-05
same,peptide microarray binding signal,[4]; [10],0.00104 ± 2.8e-05
PATGGVKKPHRYR [H3 30-42 P A T G G V Kme K P H R Y R],peptide microarray binding signal,"[1]; peptide region: H3 30-42, peptide modifications: H3K36me1, binder concentration: 50 nM",0.0102 ± 0.00043
same,peptide microarray binding signal,"[1]; peptide region: H3 30-42, peptide modifications: H3K36me1, binder concentration: 500 nM",0.015 ± 0.0004
same,peptide microarray binding signal,"[2]; peptide region: H3 30-42, peptide modifications: H3K36me1, binder concentration: 10 nM",0.0184 ± 0.00087
same,peptide microarray binding signal,"[2]; peptide region: H3 30-42, peptide modifications: H3K36me1, binder concentration: 100 nM",0.0275 ± 0.0015
same,peptide microarray binding signal,[3]; [11],0.00478 ± 0.00043
same,peptide microarray binding signal,[3]; [12],0.00474 ± 0.00045
same,peptide microarray binding signal,[4]; [11],0.00237 ± 7.4e-05
same,peptide microarray binding signal,[4]; [12],0.00277 ± 4.8e-05
LATKAARKSAPAT [H3 20-32 L A Tph Kme A A R K S A P A T],peptide microarray binding signal,"[1]; peptide region: H3 20-32, peptide modifications: H3T22ph H3K23me1, binder concentration: 50 nM",0.012 ± 0.0014
same,peptide microarray binding signal,"[1]; peptide region: H3 20-32, peptide modifications: H3T22ph H3K23me1, binder concentration: 500 nM",0.0173 ± 0.0019
same,peptide microarray binding signal,"[2]; peptide region: H3 20-32, peptide modifications: H3T22ph H3K23me1, binder concentration: 10 nM",0.0223 ± 0.0014
same,peptide microarray binding signal,"[2]; peptide region: H3 20-32, peptide modifications: H3T22ph H3K23me1, binder concentration: 100 nM",0.0368 ± 0.0079
same,peptide microarray binding signal,[3]; [13],0.00793 ± 0.0012
same,peptide microarray binding signal,[3]; [14],0.0102 ± 0.0018
same,peptide microarray binding signal,[4]; [13],0.00538 ± 0.00068
same,peptide microarray binding signal,[4]; [14],0.003 ± 9.2e-05
LATKAARKSAPAT [H3 20-32 L A Tph Kme3 A A R K S A P A T],peptide microarray binding signal,"[1]; peptide region: H3 20-32, peptide modifications: H3T22ph H3K23me3, binder concentration: 50 nM",0.00577 ± 0.00039
same,peptide microarray binding signal,"[1]; peptide region: H3 20-32, peptide modifications: H3T22ph H3K23me3, binder concentration: 500 nM",0.0105 ± 0.00049
same,peptide microarray binding signal,"[2]; peptide region: H3 20-32, peptide modifications: H3T22ph H3K23me3, binder concentration: 10 nM",0.0219 ± 0.0024
same,peptide microarray binding signal,"[2]; peptide region: H3 20-32, peptide modifications: H3T22ph H3K23me3, binder concentration: 100 nM",0.026 ± 0.0027
same,peptide microarray binding signal,[3]; [15],0.0775 ± 0.0084
same,peptide microarray binding signal,[3]; [16],0.0633 ± 0.0092
same,peptide microarray binding signal,[4]; [15],0.0523 ± 0.0034
same,peptide microarray binding signal,[4]; [16],0.0244 ± 0.0027
PATGGVKKPHRYR [H3 30-42 P A T G G V Kac Kme2 P H R Y R],peptide microarray binding signal,"[1]; peptide region: H3 30-42, peptide modifications: H3K36ac H3K37me2, binder concentration: 50 nM",0.0026 ± 5.2e-05
same,peptide microarray binding signal,"[1]; peptide region: H3 30-42, peptide modifications: H3K36ac H3K37me2, binder concentration: 500 nM",0.00462 ± 0.00028
same,peptide microarray binding signal,"[2]; peptide region: H3 30-42, peptide modifications: H3K36ac H3K37me2, binder concentration: 10 nM",0.00269 ± 6.6e-05
same,peptide microarray binding signal,"[2]; peptide region: H3 30-42, peptide modifications: H3K36ac H3K37me2, binder concentration: 100 nM",0.00354 ± 8.3e-05
same,peptide microarray binding signal,[3]; [17],0.00125 ± 9e-05
same,peptide microarray binding signal,[3]; [18],0.00097 ± 2e-05
same,peptide microarray binding signal,[4]; [17],0.00166 ± 9.8e-05
same,peptide microarray binding signal,[4]; [18],0.00127 ± 0.0001
PATGGVKKPHRYR [H3 30-42 P A T G G V Kme Kme P H R Y R],peptide microarray binding signal,"[1]; peptide region: H3 30-42, peptide modifications: H3K36me1 H3K37me1, binder concentration: 50 nM",0.00245 ± 4.3e-05
same,peptide microarray binding signal,"[1]; peptide region: H3 30-42, peptide modifications: H3K36me1 H3K37me1, binder concentration: 500 nM",0.0039 ± 0.00015
same,peptide microarray binding signal,"[2]; peptide region: H3 30-42, peptide modifications: H3K36me1 H3K37me1, binder concentration: 10 nM",0.00424 ± 0.00021
same,peptide microarray binding signal,"[2]; peptide region: H3 30-42, peptide modifications: H3K36me1 H3K37me1, binder concentration: 100 nM",0.000496 ± 9.7e-06
same,peptide microarray binding signal,[3]; [19],0.000189 ± 2e-06
same,peptide microarray binding signal,[3]; [20],0.00559 ± 0.0011
same,peptide microarray binding signal,[4]; [19],0.00157 ± 0.00052
same,peptide microarray binding signal,[4]; [20],0.00254 ± 0.00014
PATGGVKKPHRYR [H3 30-42 P A T G G V Kac K P H R Y R],peptide microarray binding signal,"[1]; peptide region: H3 30-42, peptide modifications: H3K36ac, binder concentration: 50 nM",0.0068 ± 0.00033
same,peptide microarray binding signal,"[1]; peptide region: H3 30-42, peptide modifications: H3K36ac, binder concentration: 500 nM",0.0116 ± 0.0019
same,peptide microarray binding signal,"[2]; peptide region: H3 30-42, peptide modifications: H3K36ac, binder concentration: 10 nM",0.0378 ± 0.0029
same,peptide microarray binding signal,"[2]; peptide region: H3 30-42, peptide modifications: H3K36ac, binder concentration: 100 nM",0.0552 ± 0.0035
same,peptide microarray binding signal,[3]; [21],0.0364 ± 0.0021
same,peptide microarray binding signal,[3]; [22],0.0246 ± 0.0028
same,peptide microarray binding signal,[4]; [21],0.025 ± 0.0016
same,peptide microarray binding signal,[4]; [22],0.00963 ± 0.00018
LATKAARKSAPAT [H3 20-32 L A Tph K A A R K S A P A T],peptide microarray binding signal,"[1]; peptide region: H3 20-32, peptide modifications: H3T22ph, binder concentration: 50 nM",0.00339 ± 3.7e-05
same,peptide microarray binding signal,"[1]; peptide region: H3 20-32, peptide modifications: H3T22ph, binder concentration: 500 nM",0.00638 ± 0.00025
same,peptide microarray binding signal,"[2]; peptide region: H3 20-32, peptide modifications: H3T22ph, binder concentration: 10 nM",0.0046 ± 6.2e-05
same,peptide microarray binding signal,"[2]; peptide region: H3 20-32, peptide modifications: H3T22ph, binder concentration: 100 nM",0.00772 ± 0.00064
same,peptide microarray binding signal,[3]; [23],0.001548 ± 1.2e-05
same,peptide microarray binding signal,[3]; [24],0.00194 ± 3.1e-05
same,peptide microarray binding signal,[4]; [23],0.00068 ± 2.1e-05
same,peptide microarray binding signal,[4]; [24],0.00115 ± 2e-05

# Source: the supplement of paper PMC4022240
